Experimental data: PubChem BioAssay (Tox21)
Records with an inconclusive call do not appear. The source made the active and inactive calls. Unless noted, the call rests on the fitted dose curve.

Columns and labels:
[1] = Nuclear factor erythroid 2-related factor 2/antioxidant responsive element (Nrf2/ARE) small molecule agonists: qHTS cell viability counter screen in human keratinocytes (AID 1919968; active means well fitted curve in the direction sought with a large enough effect in the repeat runs; an effect the other way counts as inactive or inconclusive; further: nearly all actives have a fitted effect of over 55% in size)
Outline: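 HaCaT ARE reporter line, 1,500 cells/well; 5 h settle, 37 C/5% CO2; cpd in DMSO pinned; 23 h exposure; CellTiter-Fluor, 1 h; fluorescence.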

[2] = Nuclear factor erythroid 2-related factor 2/antioxidant responsive element (Nrf2/ARE) small molecule agonists: luciferase reporter gene qHTS assay in human keratinocytes (AID 1919969); further: nearly all actives have a fitted effect of over 35% in size
[3] = target: Gonadotropin-releasing hormone receptor (Homo sapiens) (UniProt P30968); assay: Human gonadotropin-releasing hormone receptor (GnRHR) small molecule agonists, calcium flux assay in GnRHR-HEK293 cells (AID 1920063); further: nearly all actives have a fitted effect of over 35% in size; further: potency means the concentration at half of the fitted maximal effect
Outline: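 GnRHR-HEK293, 1500 cells/well, 18 h 37 C/5% CO2; Ca dye 1 h 37 C; cpd pinned (DMSO), agonist mode; kinetic FL 480/540, 3 min, 1 s reads; 15 conc, n=3.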

[4] = target: KiSS-1 receptor (Homo sapiens) (UniProt Q969F8); assay: Human kisspeptin (KISS1R) small molecule agonists, calcium flux assay in KISS1R-HEK293 cells (AID 1920064; active means well fitted curve in the direction sought with a large enough effect in the repeat runs; an effect the other way counts as inactive or inconclusive)
Outline: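 Stable human KISS1R HEK293 line; 18 h plating, 37 C/5% CO2; calcium dye 1 h 37 C; compound pin transfer; kinetic fluorescence Ex/Em 480/540, 3 min.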

[5] = G protein-coupled receptor (GPCR) small molecule agonists, calcium flux assay: HEK293 wild type cell line counter screen (AID 1920065)
Outline: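 Kinetic fluorescence at Ex/Em 480/540, recorded every second over 3 min, served as the read-out after compound addition. Each compound was tested at 15 concentrations in triplicate on cells pre-loaded with calcium dye for 1 h.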

[6] = p53 small molecule agonists, cell-based qHTS assay with human liver microsomes (AID 1963577);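 further: p53 response element beta-lactamase reporter cells with liver microsomes plus NADPH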
Outline: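 p53RE-bla cells; 5 h settle, 37 C/5% CO2; cpd + HLM 0.5 mg/mL + NADPH 0.5 mg/mL (final); 16 h 37 C; LiveBLAzer 2 h RT dark; fluorescence readout.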

[7] = p53 small molecule agonists, cell-based qHTS assay with rat liver microsomes (AID 1963578)
Outline: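 Rat liver microsome activation: microsomes 0.5 mg/mL, NADPH 0.5 mg/mL final; p53RE-bla cells, 16 h 37 C; LiveBLAzer readout, 2 h RT dark.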

[8] = p53 small molecule agonists, cell-based qHTS assay with human liver microsomes: qHTS cell viability counter screen (AID 1963579); further: nearly all actives have a fitted effect of over 45% in size; further: potency means the concentration at half of the fitted maximal effect
Outline: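 Luminescent CellTiter-Glo read-out, 30 min at room temperature, gauged cytotoxicity in p53RE-bla cells exposed 16 h at 37 C to DMSO-dissolved compounds with metabolic activation by human liver microsomes and NADPH, each 0.5 mg/mL final.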

[9] = p53 small molecule agonists, cell-based qHTS assay with rat liver microsomes: qHTS cell viability counter screen (AID 1963580); further: nearly all actives have a fitted effect of over 45% in size
Outline: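 In HCT-116 cells carrying a p53 response element-bla reporter, compounds were metabolically activated in situ by rat liver microsomes with NADPH over 16 h. Cell ATP content then served as the cytotoxicity measure.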

[10] = p53 small molecule agonists, cell-based qHTS assay: qHTS cell viability counter screen (AID 1963581); further: nearly all actives have a fitted effect of over 45% in size
Outline: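 HCT-116 p53RE-bla cells, 4,000/well, plated 5 h before compound pin transfer; 16 h at 37 C; bla substrate 2 h RT; then CellTiter-Glo, 30 min RT, luminescence.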

[11] = cAMP Responsive Elements (CRE) small molecule agonists, cell-based qHTS assay (AID 1963590)
Outline: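 HEK 293T CRE-bla, 2,000 cells/well, 18 h preincubation 37 C/5% CO2; cpds (DMSO) pinned, 3 h; LiveBLAzer B/G FRET substrate, 2 h RT.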

[12] = cAMP Responsive Elements (CRE) small molecule antagonists, cell-based qHTS assay (AID 1963591; active means well fitted inhibition curve with a large enough effect in the signal ratio in the repeat runs, not every such curve was filed as active; the % refers to the signal ratio; further: potency means the concentration at half of the fitted maximal effect)
Outline: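 Beta-lactamase reporter read by FRET substrate (LiveBLAzer B/G) after 2 h at room temperature. CRE-bla HEK293T cells had received compound plus 0.25 uM (final) NKH477 for 3 h at 37 °C.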

[13] = target: Beta-2 adrenergic receptor (Homo sapiens) (UniProt P07550); assay: Adrenergic beta2 receptor (ADRB2) small molecule agonists, cell-based qHTS assay (AID 1963593); further: potency means the concentration at half of the fitted maximal effect
Outline: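 CHO cells stably over-expressing ADRB2 were plated overnight at 37C, then dosed with compounds plus a stimulation mix containing 100uM IBMX and 25uM Ro-20-1724 for 0.5hr at room temperature. cAMP was measured by HTRF competition, 1hr.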

[14] = target: D(2) dopamine receptor (Homo sapiens) (UniProt P14416); assay: Dopamine D2 receptor (DRD2) small molecule antagonists, cell-based qHTS assay (AID 1963595; active means well fitted inhibition curve with a large enough effect in the signal ratio in the repeat runs, with a control signal flat; the % refers to the signal ratio; further: potency means the concentration at half of the fitted maximal effect)
Outline: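 Cells were plated and grown for 24 h at 37 °C. Ro20-1724 (0.1 mM final) went in first, then compound for 10 min. NKH477 (200 nM) with quinpirole (12 nM) followed for 30 min at RT, then HTRF detection reagents for 1 h.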

[15] = target: 5-hydroxytryptamine receptor 2A (Homo sapiens) (UniProt P28223); assay: 5-hydroxytryptamine receptor 2A (HTR2A) small molecule antagonists, cell-based qHTS assay (AID 1963586); further: nearly all actives have a fitted effect of over 45% in size
Outline: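 Antagonist-mode intracellular calcium assay: DOI (4 nM) added after 5 min compound pre-incubation at room temperature to dye-loaded HTR2A-CHO cells. Fluorescence followed for 3 min, sampled every second.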

[16] = target: Muscarinic acetylcholine receptor M1 (Homo sapiens) (UniProt P11229); assay: Cholinergic receptor muscarinic 1 (CHRM1) small molecule antagonists, cell-based qHTS assay (AID 1963588); further: nearly all actives have a fitted effect of over 40% in size
Outline: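 CHRM1-CHO calcium-flux assay, antagonist mode. Cells were seeded 18 h, dye-loaded 1 h at 37 C and given compound for 5 min at RT, then acetylcholine was added at 50nM. FDSS fluorescence was read 3 min; 15 concentrations, three runs.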

[17] = target: Muscarinic acetylcholine receptor M1 (Homo sapiens) (UniProt P11229); assay: Cholinergic receptor muscarinic 1 (CHRM1) small molecule agonists, cell-based qHTS assay (AID 1963589); further: nearly all actives have a fitted effect of over 35% in size
Outline: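 Human M1 in stable CHO line; 18 h plating, 1 h dye load 37 C; cpd added (agonist mode); Ca2+ fluorescence kinetic read, 1 s intervals; 15 conc, 3 runs.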

[18] = target: D(2) dopamine receptor (Homo sapiens) (UniProt P14416); assay: Dopamine D2 receptor (DRD2) small molecule agonists, cell-based qHTS assay (AID 1963594); further: nearly all actives have a fitted effect of over 35% in size
Outline: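 HEK293 cells stably expressing DRD2 were cultured 24 h at 37 C, then given Ro20-1724 (0.1 mM final) and compounds for 10 min at room temperature. NKH477 (200nM) was then added for 30 min. cAMP was read by HTRF.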

[19] = target: Beta-2 adrenergic receptor (Homo sapiens) (UniProt P07550); assay: Adrenergic beta2 receptor (ADRB2) small molecule antagonists, cell-based qHTS assay (AID 1963592); further: series mostly up to about 92 µM; nearly all actives have a fitted effect of over 50% in size
Outline: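 Cells (CHO, stable ADRB2 overexpression) incubated 18-20hr at 37C; compounds added from DMSO; agonist mix (1nM isoproterenol, 100uM IBMX, 25uM Ro-20-1724) added; 0.5hr RT; d2-cAMP and anti-cAMP-cryptate added; 1hr RT; 665/615 nm read.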

[20] = target: 5-hydroxytryptamine receptor 2A (Homo sapiens) (UniProt P28223); assay: 5-hydroxytryptamine receptor 2A (HTR2A) small molecule agonists, cell-based qHTS assay (AID 1963587); further: nearly all actives have a fitted effect of over 30% in size
Outline: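 HTR2A-CHO cells, plated 18 h at 37 C/5% CO2, dye-loaded 1 h at 37 C; compounds in DMSO added by pin tool (agonist mode). Intracellular calcium flux read as kinetic fluorescence on FDSS over 2 min at 1 s intervals.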

Measured: Potency

Gonadotropin-releasing hormone receptor (Homo sapiens), sequence (P30968 whole entry, looked up): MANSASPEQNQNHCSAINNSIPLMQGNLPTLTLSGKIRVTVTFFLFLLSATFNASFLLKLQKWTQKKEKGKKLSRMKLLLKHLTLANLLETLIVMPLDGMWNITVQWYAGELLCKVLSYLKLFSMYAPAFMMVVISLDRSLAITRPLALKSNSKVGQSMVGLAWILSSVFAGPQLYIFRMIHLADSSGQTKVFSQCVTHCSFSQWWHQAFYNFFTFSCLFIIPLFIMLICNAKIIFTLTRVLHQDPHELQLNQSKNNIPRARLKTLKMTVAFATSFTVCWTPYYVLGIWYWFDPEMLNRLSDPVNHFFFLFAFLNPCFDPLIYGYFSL
Muscarinic acetylcholine receptor M1 (Homo sapiens), sequence (P11229 whole entry, looked up): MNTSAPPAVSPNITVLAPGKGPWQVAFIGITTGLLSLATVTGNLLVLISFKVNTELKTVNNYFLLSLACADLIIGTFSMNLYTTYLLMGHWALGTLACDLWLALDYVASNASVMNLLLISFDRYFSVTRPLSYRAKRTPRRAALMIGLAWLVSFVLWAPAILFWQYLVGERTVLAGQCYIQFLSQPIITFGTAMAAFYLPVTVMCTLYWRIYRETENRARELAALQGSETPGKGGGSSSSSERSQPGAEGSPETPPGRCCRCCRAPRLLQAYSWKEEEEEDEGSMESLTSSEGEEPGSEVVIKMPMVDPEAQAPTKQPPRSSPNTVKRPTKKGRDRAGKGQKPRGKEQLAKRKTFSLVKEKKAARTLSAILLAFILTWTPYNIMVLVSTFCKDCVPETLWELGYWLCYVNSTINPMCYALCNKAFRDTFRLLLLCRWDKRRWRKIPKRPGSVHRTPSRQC
D(2) dopamine receptor (Homo sapiens), sequence (P14416 whole entry, looked up): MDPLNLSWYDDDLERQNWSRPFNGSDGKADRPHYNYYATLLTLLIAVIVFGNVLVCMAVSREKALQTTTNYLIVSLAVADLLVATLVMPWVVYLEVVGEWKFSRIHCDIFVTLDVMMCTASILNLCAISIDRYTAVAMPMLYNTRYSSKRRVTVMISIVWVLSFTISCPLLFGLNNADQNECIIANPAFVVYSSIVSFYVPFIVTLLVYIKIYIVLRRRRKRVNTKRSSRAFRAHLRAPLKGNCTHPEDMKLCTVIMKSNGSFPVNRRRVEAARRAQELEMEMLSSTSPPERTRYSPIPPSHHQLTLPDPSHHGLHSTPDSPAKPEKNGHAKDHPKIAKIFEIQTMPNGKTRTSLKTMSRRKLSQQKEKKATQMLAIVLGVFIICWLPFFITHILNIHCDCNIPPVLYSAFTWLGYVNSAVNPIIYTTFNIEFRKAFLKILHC
KiSS-1 receptor (Homo sapiens), sequence (Q969F8 whole entry, looked up): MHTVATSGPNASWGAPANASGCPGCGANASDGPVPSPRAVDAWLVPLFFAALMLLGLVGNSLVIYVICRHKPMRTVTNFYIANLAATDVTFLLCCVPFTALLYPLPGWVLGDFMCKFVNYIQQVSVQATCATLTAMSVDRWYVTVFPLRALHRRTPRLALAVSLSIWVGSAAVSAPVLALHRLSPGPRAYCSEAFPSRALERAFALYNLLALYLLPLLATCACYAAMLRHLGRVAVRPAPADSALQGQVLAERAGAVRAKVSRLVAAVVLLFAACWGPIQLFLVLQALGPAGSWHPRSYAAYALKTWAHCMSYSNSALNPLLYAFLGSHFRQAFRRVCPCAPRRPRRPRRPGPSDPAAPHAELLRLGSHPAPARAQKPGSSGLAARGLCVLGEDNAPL
Beta-2 adrenergic receptor (Homo sapiens), sequence (P07550 whole entry, looked up): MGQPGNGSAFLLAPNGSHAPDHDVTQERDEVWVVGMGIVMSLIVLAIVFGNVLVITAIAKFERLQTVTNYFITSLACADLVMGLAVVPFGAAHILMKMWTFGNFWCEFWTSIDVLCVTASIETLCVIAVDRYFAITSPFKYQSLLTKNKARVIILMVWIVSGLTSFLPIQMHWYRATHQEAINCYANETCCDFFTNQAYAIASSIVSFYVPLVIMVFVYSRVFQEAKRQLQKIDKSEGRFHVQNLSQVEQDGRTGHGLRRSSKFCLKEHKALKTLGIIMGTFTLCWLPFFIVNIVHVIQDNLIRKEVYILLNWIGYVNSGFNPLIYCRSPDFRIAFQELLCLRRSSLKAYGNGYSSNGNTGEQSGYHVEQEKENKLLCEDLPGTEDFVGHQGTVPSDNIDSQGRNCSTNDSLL
5-hydroxytryptamine receptor 2A (Homo sapiens), sequence (P28223 whole entry, looked up): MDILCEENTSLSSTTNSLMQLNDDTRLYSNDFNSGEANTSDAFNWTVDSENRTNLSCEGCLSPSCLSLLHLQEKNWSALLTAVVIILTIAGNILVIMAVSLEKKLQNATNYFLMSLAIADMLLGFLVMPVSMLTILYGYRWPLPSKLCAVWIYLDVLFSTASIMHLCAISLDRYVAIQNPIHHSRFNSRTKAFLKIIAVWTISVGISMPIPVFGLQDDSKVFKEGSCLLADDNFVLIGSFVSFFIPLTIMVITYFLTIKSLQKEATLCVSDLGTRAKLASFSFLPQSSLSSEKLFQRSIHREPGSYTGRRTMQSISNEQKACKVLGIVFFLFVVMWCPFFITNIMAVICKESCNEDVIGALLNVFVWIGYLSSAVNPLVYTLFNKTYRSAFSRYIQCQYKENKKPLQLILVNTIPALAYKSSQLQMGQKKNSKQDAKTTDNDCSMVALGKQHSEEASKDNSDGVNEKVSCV

Cc1c(C)c2c(c(C)c1O)CC[C@@](C)(CCC[C@H](C)CCC[C@H](C)CCCC(C)C)O2
not listed: [15] | [16] | [17] | [18] | [19] | [20]
inactive: all other assays above

Cc1ccc(C(=O)Oc2ccc(C(O)CNC(C)(C)C)cc2OC(=O)c2ccc(C)cc2)cc1 (stereo not drawn)
active: [3] 53.5 nM | [8] 397 nM | [13] 84.1 nM | [14] 841 nM
not listed: [11] | [12] | [19] | [20]
inactive: all other assays above

CCn1cc(C(=O)O)c(=O)c2cc(F)c(N3CCNC(C)C3)c(F)c21 (stereo not drawn)
not listed: [11] | [15] | [16] | [17] | [20]
inactive: all other assays above

C=C(C)C1CC=C(C)C(O)C1 (stereo not drawn)
not listed: [13] | [15] | [20]
inactive: all other assays above

CCN(C(=O)c1cc(C)cc(OC[C@H](C)Nc2ccncc2)c1)C(C)C
active: [12] 21400 nM
not listed: [11] | [15]
inactive: all other assays above

C[C@H](N)[C@H](O)c1cccc(O)c1
not listed: [13] | [15] | [20]
inactive: all other assays above

Nc1ccc(S(=O)(=O)NCc2ccccc2)cc1
not listed: [13] | [14] | [15] | [17]
inactive: all other assays above

CCOC(=O)N1CCC(n2c(=O)[nH]c3cc(Cl)ccc32)CC1
not listed: [11] | [12] | [13] | [14] | [20]
inactive: all other assays above
